Screens (PubChem)
In the library only some 0.92% were active in any assay of this set; here they are far more common.
APE1 inh – inhibitors of human APE1 endonuclease | P27695 | recombinant APE1, TAMRA/BHQ-2 abasic DNA cleavage fluorescence | Potency, µM (highest dose often 65.8 µM), inactives show at the highest dose activity change, negative = inhibition, usual class: inhibitors | 0.35% of 350,000 active;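 also: plate controls were vehicle for no effect and reference inhibitor for full effect; nearly all actives have a fitted effect of over 55% in size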
Target sequence (P27695 whole entry, looked up): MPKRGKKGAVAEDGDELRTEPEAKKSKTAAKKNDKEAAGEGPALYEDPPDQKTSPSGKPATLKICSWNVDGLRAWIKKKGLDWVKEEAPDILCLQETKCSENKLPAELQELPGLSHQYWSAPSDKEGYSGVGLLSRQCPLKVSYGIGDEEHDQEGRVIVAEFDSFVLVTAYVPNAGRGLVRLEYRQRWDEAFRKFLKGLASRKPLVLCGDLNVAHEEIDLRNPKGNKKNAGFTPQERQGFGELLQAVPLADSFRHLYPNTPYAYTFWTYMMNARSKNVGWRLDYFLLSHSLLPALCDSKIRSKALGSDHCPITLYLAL
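Measures dequenching upon AP-site incision of a 5'-TAMRA/3'-BHQ-2 THF-containing duplex, 50 nM; human APE1 0.75 nM after 15 min room-temperature exposure to compound; kinetic three-point read at one-minute spacing.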
RECQ1 inh – inhibitors of human RECQ1 DNA helicase. Potency, µM (titrated, usually from 57.3 µM), inactives show top-dose activity, negative = inhibition, actives largely listed as inhibitors. 0.54% of 240,000 active. RECQ1 DNA unwinding, red fluorescence kinetic read;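 also: plate controls were vehicle for no effect and no enzyme for full effect; nearly all actives have a fitted effect of over 30% in size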
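50 nM RECQ1T1 preincubated 15 min with compound in Tris pH 8.0 buffer with MgCl2, DTT, Tween-20 and 2.5 ug/ml poly(dI-dC); started with 200 nM TAMRA/BHQ-2 forked duplex and 2 mM ATP. Unwinding read as fluorescence (525/598 nm), two reads 2 h apart.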
BLM inh – Bloom syndrome helicase (human) inhibition; P54132; recombinant BLM DNA unwinding, fluorescence dequenching; Potency, µM (titrated, usually from 56.1 µM), inactives show at the highest dose activity change, negative = inhibition, most hits filed as inhibitors; 0.2% of 350,000 active; AID 2528;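 also: plate controls were vehicle for no effect and no enzyme for full effect; nearly all actives have a fitted effect of over 35% in size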
WRN inhibitor – blocks human WRN helicase; Q14191; WRN helicase unwinding, fluorescent forked duplex, kinetic; Potency, µM (highest dose often 114 µM), inactives show at the highest dose activity change, negative = inhibition, actives largely listed as inhibitors; 0.46% of 360,000 active; also: nearly all actives have a fitted effect of over 55% in size
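Kinetic fluorescence helicase assay: unwinding of a quenched forked DNA duplex (100 nM final) with 2 mM ATP final raises red fluorescence (525/598 nm). Compounds sat 15 min at room temperature with 20 nM WRN beforehand.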
L3MBTL1 block – L3MBTL1 (human) inhibition | Q9Y468 | AlphaScreen L3MBTL1–H3K9me1 peptide binding | Potency, µM (top dose mostly 57.1 µM), inactives show at the highest dose activity, negative = inhibition, usual class: inhibitors | 0.66% of 230,000 active | AID 485360; also: nearly all actives have a fitted effect of over 60% in size
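Displacement of a biotinylated histone H3(1-15) peptide monomethylated at Lys9 (75 nM) from L3MBTL1 (50 nM) was measured by AlphaScreen after a 30 min room-temperature compound incubation; cefsulodin titration served as intraplate control.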
Numbers without * were called inactive; [ ] = dose if it differs, or a comment. Calls follow the shape of the dose curve; as a rule, active = well fitted curve in the direction sought with a large enough effect; inconclusive = small, poorly fitted or top-dose-only effect, or another doubt; inactive = no such curve, though single readings can be large; an effect the other way counts as inactive or inconclusive. Unless noted, % is scaled to controls: 0 for no effect and ±100 for the full control effect; potency is read from the fitted curve at half-maximal effect.

What do the screens show for `Cc1ccc(C(C[N+](=O)[O-])Sc2ccc(N)cc2)cc1` (stereo unspecified)?
APE1 inh: -4.6%; RECQ1 inh: -5.0%; BLM inh: -4.1%; WRN inhibitor: 44.7µM*; L3MBTL1 block: -16.4%

How did COc1ccccc1N1C(=O)c2cccnc2C1=O do in these assays?
APE1 inh: 24.9%; BLM inh: -2.9%; WRN inhibitor: 12.2%; L3MBTL1 block: -4.7%

What do the screens show for `CC1C(=O)C(=O)C=CN1C` (stereo unspecified)?
BLM inh: 1.7%

Results for O=CN/C=C/c1cc(O)ccc1O ?
APE1 inh: 10µM*; RECQ1 inh: -25.4%; BLM inh: -27.0%; WRN inhibitor: -33.7%; L3MBTL1 block: 15.8µM*

How did O=C(c1ccc2c(c1)OCCO2)N(Cc1cccnc1)c1nc2c(Cl)cccc2s1 do in these assays?
BLM inh: -6.7%

How did CCN1C/C(=C/c2ccc(N3CCOCC3)cc2)C(=O)/C(=C/c2ccc(N3CCOCC3)cc2)C1 do in these assays?
APE1 inh: -8.3%; RECQ1 inh: -20.6%; BLM inh: -7.8%; WRN inhibitor: 79.4µM*; L3MBTL1 block: -8.9%

How did CCCNC(=O)Cn1ncc2c3ccccc3n(CCC)c2c1=O do in these assays?
BLM inh: 10.0%

Results for O=C1c2c(O)cc(O)cc2OC(c2ccc(O)c(O)c2)C1O (stereo unspecified) ?
APE1 inh: inconclusive; RECQ1 inh: -4.9%; BLM inh: -1.4%

How did COc1cccc(/C=N/Nc2nc(Nc3ccc([N+](=O)[O-])cc3)nc(N3CCCC3)n2)c1O do in these assays?
APE1 inh: -11.8%; RECQ1 inh: inconclusive; BLM inh: 28.2µM*; WRN inhibitor: 50.1µM*

How did CCN(CC)c1ccc(N)cc1 do in these assays?
APE1 inh: 4.1%; RECQ1 inh: inconclusive; WRN inhibitor: -14.9%; L3MBTL1 block: inconclusive

What do the screens show for `CCN(CC)S(=O)(=O)c1cccc(C(=O)N/N=C(\C)c2ccc(O)cc2O)c1`?
APE1 inh: -5.6%; RECQ1 inh: inactive; BLM inh: -3.2%; WRN inhibitor: -18.2%; L3MBTL1 block: 14.1µM*

Results for CC1Cc2ccccc2N1C(=O)COC(=O)c1ccc(N(C)C)cc1 (stereo unspecified) ?
APE1 inh: -3.7%; WRN inhibitor: 56.2µM*; L3MBTL1 block: 12.7%

What do the screens show for `Cc1ccc(C)c(CN2C(=O)c3ccccc3Sc3ccc(C(=O)NCc4ccc5c(c4)OCO5)cc32)c1`?
BLM inh: -5.3%

How did O=C(N/N=C/c1ccc(-c2ccc(Cl)c(C(=O)O)c2)o1)c1cc2c(ccc3ccccc32)o1 do in these assays?
APE1 inh: 12.4%; RECQ1 inh: 3.2%; BLM inh: -1.2%; WRN inhibitor: 20µM*

How did CNc1ccc(/C=C/C(=O)c2ccc3c(c2)OCCO3)cc1[N+](=O)[O-] do in these assays?
APE1 inh: inconclusive; RECQ1 inh: -8.2%; BLM inh: -2.9%; WRN inhibitor: -10.6%; L3MBTL1 block: inconclusive

How did Cc1ccc(/C=C/c2nc3sc(C(=O)O)c(C)c3c(=O)[nH]2)cc1[N+](=O)[O-] do in these assays?
APE1 inh: 8.44µM*; BLM inh: -9.4%; WRN inhibitor: inconclusive

What do the screens show for `CC(/C=N/n1c(-c2cc(C)[nH]n2)n[nH]c1=S)=C\c1ccco1`?
APE1 inh: -11.6%; RECQ1 inh: 25.1µM*; BLM inh: -0.3%; WRN inhibitor: inconclusive; L3MBTL1 block: inconclusive

What do the screens show for `CS(=O)(=O)c1ccc2nc(NC(=O)c3cccc(NS(=O)(=O)c4ccc(F)c(F)c4)c3)sc2c1`?
APE1 inh: 8.5%; RECQ1 inh: -5.1%; BLM inh: -2.1%; WRN inhibitor: inconclusive; L3MBTL1 block: 6.7%

How did COC(=O)/C(C#N)=C/c1c(Oc2cccc(C)c2)nc2ccccn2c1=O do in these assays?
APE1 inh: 6.9%; RECQ1 inh: -3.6%; BLM inh: 0.6%; WRN inhibitor: -8.3%; L3MBTL1 block: 0.7%

What do the screens show for `COC(=O)c1ccc2c(c1)C(C)(C)C(/C=C/c1ccccc1O)=[N+]2C`?
APE1 inh: inconclusive; RECQ1 inh: -15.3%; BLM inh: 5.7%; WRN inhibitor: 56.2µM*; L3MBTL1 block: -21.1%

What do the screens show for `O=[N+]([O-])c1ccc(NC2CCCC2)cc1`?
APE1 inh: 1.3%; RECQ1 inh: -0.5%; BLM inh: -3.0%; WRN inhibitor: -2.5%; L3MBTL1 block: -4.9%

Results for Cc1noc(NS(=O)(=O)c2ccc(NC(=O)CSc3nnc4c(n3)[nH]c3ccccc34)cc2)c1C ?
APE1 inh: -1.1%; RECQ1 inh: -3.6%; BLM inh: -0.7%; WRN inhibitor: 89.1µM*; L3MBTL1 block: -6.3%

Results for N#CC(C#N)=C1C=CC=CN1/C(=C\c1ccco1)C(=O)c1ccc(Cl)cc1 ?
APE1 inh: 5.3%; RECQ1 inh: -2.2%; BLM inh: -12.2%; WRN inhibitor: 22.4µM*; L3MBTL1 block: -7.9%

What do the screens show for `CCCCS(=O)(=O)/C=C\C=C/S(=O)(=O)CCCC`?
APE1 inh: inconclusive; RECQ1 inh: -3.8%; BLM inh: -2.3%; WRN inhibitor: 44.7µM*; L3MBTL1 block: -26.4%

Results for N#Cc1c(-c2ccc(O)cc2)no[n+]1[O-] ?
APE1 inh: -11.7%

How did COc1ccccc1-c1cncnc1NCCNC(C)=O do in these assays?
APE1 inh: 8.7%; RECQ1 inh: -4.6%; BLM inh: 5.2%

What do the screens show for `COc1cccc(CN2C(=O)C3CCCN3c3ccc(S(=O)(=O)N4CCOCC4)cc32)c1` (stereo unspecified)?
APE1 inh: 15.1%; RECQ1 inh: 28.2µM*; BLM inh: -3.9%; L3MBTL1 block: 1.8%

Results for CCOC(=O)/C=C/C(=O)Nc1cccc([N+](=O)[O-])c1 ?
APE1 inh: 7.4%; RECQ1 inh: 0.8%; BLM inh: -6.9%; WRN inhibitor: 35.5µM*; L3MBTL1 block: -0.9%

What do the screens show for `C[C@H](NC(=O)[C@@H](N)Cc1ccc(O)cc1)C(=O)NCC(=O)N[C@H]1CSSC[C@@H](C(=O)O)NC(=O)[C@H](CO)NC(=O)[C@H]([C@@H](C)O)NC(=O)[C@H](Cc2ccccc2)NC(=O)[C@H]([C@@H](C)O)NC(=O)[C@H](CCCCN)NC(=O)[C@H](Cc2c[nH]c3ccccc23)NC(=O)[C@H](Cc2ccccc2)NC(=O)[C@H](Cc2ccccc2)NC(=O)[C@H](CC(N)=O)NC(=O)[C@H](CCCCN)NC1=O`?
APE1 inh: -1.7%; RECQ1 inh: -5.7%; BLM inh: -13.9%
